From PubChem BioAssay come the findings set out here.

Test [1] can be described thus: binders of probe aFSTL3 on microarray, primary screen, stem cell growth factor project, biochemical, small-molecule microarray, fluorescence 635/667 (AID 1064).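 Also: measures binding of the biotinylated anti-FSTL3 antibody to printed compounds.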 The conditions noted are these: higher = more signal.
Test [2] in a line: binders from COS7 lysate, DM2A8 probe, primary screen, torsin A project, cell lysate, small-molecule microarray, fluorescence 635/667 (AID 1065). The conditions noted are these: higher = more signal, COS7 lysate expressing mutant human TOR1A.
Test [3] in a line: binders of probe aFGF2 on microarray, primary screen, stem cell growth factor project, biochemical, small-molecule microarray, fluorescence 635/667 (AID 1067).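 Also: measures binding of biotinylated aFGF2 protein to printed compounds on slides; z-score merges feature fluorescence and signal-to-noise across triplicate slides.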 The conditions noted are these: higher = more signal.
A short description of test [4]: binders of probe aFGF10 on microarray, primary screen, stem cell growth factor project, biochemical, small-molecule microarray, fluorescence 635/667 (AID 1071).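 Also: score merges 667 nm spot intensity and signal to noise from triplicate slides.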 The conditions noted are these: higher = more signal.
Test [5] deals with Neurogenic locus notch homolog protein 2 (Homo sapiens) (UniProt Q04721). Kind of test: Notch2 binders on small-molecule microarrays, primary screen, biochemical, small-molecule microarray, 635 nm fluorescence, stem cell growth factors (AID 1073). To be noted: Notch2 binding, higher = more signal.
Sequence of Neurogenic locus notch homolog protein 2 (Homo sapiens) (Q04721 whole entry, looked up, canonical isoform): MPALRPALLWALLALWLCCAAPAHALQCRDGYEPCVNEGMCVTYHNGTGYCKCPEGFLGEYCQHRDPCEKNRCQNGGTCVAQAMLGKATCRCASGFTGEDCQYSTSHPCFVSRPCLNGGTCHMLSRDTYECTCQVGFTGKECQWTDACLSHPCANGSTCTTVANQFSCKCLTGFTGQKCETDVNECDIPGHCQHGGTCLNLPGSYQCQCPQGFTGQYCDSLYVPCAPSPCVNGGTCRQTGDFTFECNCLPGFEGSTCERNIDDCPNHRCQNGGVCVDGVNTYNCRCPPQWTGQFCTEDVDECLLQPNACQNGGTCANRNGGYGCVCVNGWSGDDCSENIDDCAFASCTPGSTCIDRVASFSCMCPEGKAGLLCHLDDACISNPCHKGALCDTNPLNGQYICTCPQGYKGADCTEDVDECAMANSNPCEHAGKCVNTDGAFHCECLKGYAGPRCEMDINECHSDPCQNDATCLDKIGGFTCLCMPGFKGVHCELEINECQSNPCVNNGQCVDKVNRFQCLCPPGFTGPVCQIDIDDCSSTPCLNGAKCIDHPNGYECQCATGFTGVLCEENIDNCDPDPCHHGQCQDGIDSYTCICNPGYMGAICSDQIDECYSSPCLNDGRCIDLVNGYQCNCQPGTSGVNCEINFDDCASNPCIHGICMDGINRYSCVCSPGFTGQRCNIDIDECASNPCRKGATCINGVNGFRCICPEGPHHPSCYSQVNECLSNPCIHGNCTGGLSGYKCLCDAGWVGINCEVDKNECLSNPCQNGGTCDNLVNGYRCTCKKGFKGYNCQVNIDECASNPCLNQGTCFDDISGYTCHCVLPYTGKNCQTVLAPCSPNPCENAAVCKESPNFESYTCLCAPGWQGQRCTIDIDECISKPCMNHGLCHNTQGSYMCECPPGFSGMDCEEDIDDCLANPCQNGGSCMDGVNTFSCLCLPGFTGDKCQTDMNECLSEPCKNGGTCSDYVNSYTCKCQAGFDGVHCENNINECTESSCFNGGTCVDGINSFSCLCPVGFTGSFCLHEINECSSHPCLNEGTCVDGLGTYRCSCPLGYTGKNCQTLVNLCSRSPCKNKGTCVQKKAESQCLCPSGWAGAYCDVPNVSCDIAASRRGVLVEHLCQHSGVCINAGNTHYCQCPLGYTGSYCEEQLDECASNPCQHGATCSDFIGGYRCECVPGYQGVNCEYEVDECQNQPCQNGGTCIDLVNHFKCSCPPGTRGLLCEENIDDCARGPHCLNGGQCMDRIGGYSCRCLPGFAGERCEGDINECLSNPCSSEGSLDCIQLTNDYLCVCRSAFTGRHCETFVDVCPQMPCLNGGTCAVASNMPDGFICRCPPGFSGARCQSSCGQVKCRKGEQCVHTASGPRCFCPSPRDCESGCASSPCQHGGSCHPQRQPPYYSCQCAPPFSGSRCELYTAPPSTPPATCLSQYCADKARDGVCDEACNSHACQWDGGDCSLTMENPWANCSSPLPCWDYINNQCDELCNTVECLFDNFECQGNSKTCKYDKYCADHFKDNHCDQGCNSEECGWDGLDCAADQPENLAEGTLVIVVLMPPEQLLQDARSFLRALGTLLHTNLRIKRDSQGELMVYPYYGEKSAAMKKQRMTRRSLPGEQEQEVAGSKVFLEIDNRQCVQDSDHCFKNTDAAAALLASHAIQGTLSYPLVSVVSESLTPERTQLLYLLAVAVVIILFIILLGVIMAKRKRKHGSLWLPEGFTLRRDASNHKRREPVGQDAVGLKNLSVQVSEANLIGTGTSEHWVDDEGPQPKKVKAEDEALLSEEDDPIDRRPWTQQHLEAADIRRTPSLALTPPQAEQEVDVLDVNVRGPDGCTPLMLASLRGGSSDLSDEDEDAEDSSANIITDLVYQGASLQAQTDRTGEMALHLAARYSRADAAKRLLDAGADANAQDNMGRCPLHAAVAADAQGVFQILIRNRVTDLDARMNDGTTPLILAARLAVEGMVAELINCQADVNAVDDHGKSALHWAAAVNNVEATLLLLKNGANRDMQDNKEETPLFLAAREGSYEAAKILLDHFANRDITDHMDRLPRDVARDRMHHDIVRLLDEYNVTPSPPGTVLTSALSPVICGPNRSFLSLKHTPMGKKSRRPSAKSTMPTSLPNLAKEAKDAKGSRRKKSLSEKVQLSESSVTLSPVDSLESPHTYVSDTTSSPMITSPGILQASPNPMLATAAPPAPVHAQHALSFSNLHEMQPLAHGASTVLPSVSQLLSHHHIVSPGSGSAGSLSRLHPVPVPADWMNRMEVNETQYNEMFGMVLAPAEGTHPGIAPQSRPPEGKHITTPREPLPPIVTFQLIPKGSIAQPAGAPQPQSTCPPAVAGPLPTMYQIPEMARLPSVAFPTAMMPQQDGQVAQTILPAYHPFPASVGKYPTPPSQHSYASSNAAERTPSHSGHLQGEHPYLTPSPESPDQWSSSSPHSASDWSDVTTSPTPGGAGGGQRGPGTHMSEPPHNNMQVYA
Test [6] deals with Pro-neuregulin-1, membrane-bound isoform (Homo sapiens) (UniProt Q02297). Kind of test: NRG1 binders on small-molecule microarrays, primary screen, psychiatric disease protein project, biochemical, small-molecule microarray, fluorescence 635/667 (AID 1075).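 Also: score combines 667 nm spot fluorescence with signal to noise.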 To be noted: NRG1 binding, 635 nm fluorescence, higher = more signal.
Sequence of Pro-neuregulin-1, membrane-bound isoform (Homo sapiens) (Q02297 whole entry, looked up, the tested form may be a part, canonical isoform): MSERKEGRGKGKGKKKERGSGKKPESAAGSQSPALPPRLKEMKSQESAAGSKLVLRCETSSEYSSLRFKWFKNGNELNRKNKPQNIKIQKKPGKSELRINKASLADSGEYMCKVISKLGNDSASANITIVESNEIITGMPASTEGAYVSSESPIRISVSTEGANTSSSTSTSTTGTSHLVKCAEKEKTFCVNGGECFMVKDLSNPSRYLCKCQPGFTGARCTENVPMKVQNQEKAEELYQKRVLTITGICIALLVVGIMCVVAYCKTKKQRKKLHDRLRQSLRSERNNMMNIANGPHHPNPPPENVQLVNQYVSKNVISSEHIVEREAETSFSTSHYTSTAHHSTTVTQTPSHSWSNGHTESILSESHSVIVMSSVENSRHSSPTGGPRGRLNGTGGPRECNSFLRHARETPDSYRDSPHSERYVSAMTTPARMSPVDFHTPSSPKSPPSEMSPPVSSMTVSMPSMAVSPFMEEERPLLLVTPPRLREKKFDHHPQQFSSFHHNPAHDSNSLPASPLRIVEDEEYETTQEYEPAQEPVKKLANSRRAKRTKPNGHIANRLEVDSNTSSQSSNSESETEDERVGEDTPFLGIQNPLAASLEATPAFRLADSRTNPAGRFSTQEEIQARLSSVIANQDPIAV
The subject of test [7] is Neuregulin-1 EGF-like domain. Kind of test: binders of neuregulin-1 EGF-like domain, primary screen, biochemical, small-molecule microarray, 635 nm fluorescence (AID 1081).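 Also: binding of the protein to compounds printed on small-molecule microarray slides.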 The conditions noted are these: small-molecule microarray binding, higher = more signal.
Test [8] is described as follows: FRG1 promoter luciferase signal modulators, primary screen, FRG1 inhibition for FSHD, cell-based, C2C12 myotubes, firefly/Renilla luciferase, luminescence (AID 1084). The conditions noted are these: higher = more signal, called active from +8 up or from −8 down.
Test [9] can be described thus: binders of probe aFST on microarray, primary screen, stem cell growth factor project, biochemical, small-molecule microarray, fluorescence 635/667 (AID 1086).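 Also: score merges 667 nm fluorescence with signal-to-noise of each printed compound spot.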 To be noted: higher = more signal.
The nature of test [10]: binders of probe aHhip on microarray, primary screen, stem cell growth factor project, biochemical, small-molecule microarray, fluorescence 635/667 (AID 1087).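 Also: score merges spot fluorescence at 667nm with spot signal to noise ratio.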 To be noted: higher = more signal.

The source made the active and inactive calls.

With `CCCC=C(CCC)[C@@H](NC(=O)CCc1ccccc1)c1ccc(C(F)(F)F)cc1`, the composite z-score came to 0.304 in test [1]; 0.0979 in [2]; 0.0836 in test [3]; 0.0199 in test [4]; 1.53 in [5]; 1.51 in test [6]. Also, the composite z-score in test [7] came out at 0.969; in test [9] it was 0.821; in test [10] it was 0.107. Moreover, the z-score in test [8] was -0.129 (inactive).

With `CCC(CC)C(O)C1C=CC2C(=O)N(c3ccccc3)C(=O)C2N1Nc1ccc([N+](=O)[O-])cc1` (stereo not given), the composite z-score in test [1] is 0.453; in [2], -0.0903; in test [3] it was 0.22; in test [4] it was 0.848; in [5], 1.56; in test [6] it was 1.07. The results for the composite z-score in [7], in test [9] and in test [10] were 1.26, 0.944 and 0.327, respectively. Moreover, in test [8], the z-score was -1.91 (inactive).

As for `COc1ccc([Si](C)(C)[C@@H]2[C@@H](CCn3cc([C@H](O)c4ccccc4)nn3)O[C@]3(C(=O)N(Cc4cccc(N5C(=O)c6cccc7cccc5c67)c4)c4ccccc43)[C@H]2C)cc1`, the composite z-score in test [1] is 0.022; in [2], -0.362; in test [3], -0.146; in test [4], -0.472; in test [5] it was -0.643; in test [6] it was 0.173. Besides, the figures for the composite z-score in test [7], in test [9] and in test [10] were 0.741, -0.0472 and -0.309, respectively. The z-score in test [8] was -0.814 (inactive).

`O=C1C2C=CC(C(O)c3cccc(O)c3)N(Nc3ccccc3)C2C(=O)N1c1ccccc1` (stereo not given): the composite z-score in test [1] was -0.0667; in test [2], -0.73; in test [3], -0.0901; in test [4], 0.212; in test [5] it was 1.08; in test [6] it was 0.977. Besides, the results for the composite z-score in test [7], in [9] and in [10] were 1.11, 0.35 and -0.0003, respectively. Besides, the z-score in test [8] was 1.23 (inactive).

For the molecule `C=C(/C(=C/C[C@@H](OC(C)=O)c1ccc(OCCO)cc1)c1cc(C(=O)OC)ccc1OC)C(C)C`, the composite z-score in [1] was -0.247; in test [2] it was 0.239; in test [3], -0.155; in test [4], 0.29; in [5], 0.355; in test [6], 1.67. In addition, the composite z-score in test [7] was 0.945; in test [9], -0.034; in test [10], 0.0024. Besides, the z-score in [8] was 2.89 (inactive).

Turning to `O=C1OCCC/C=C\[C@H]2OC34C=CCN(c5ccc6ccccc6c5)C(=O)[C@H]3N(CCCO)C(=O)[C@@H]4C12` (stereo not given in full), the composite z-score in [1] was -0.0204; in test [2], 0.994; in test [3], -0.101; in test [4], -0.316; in test [5], -0.631; in test [6], 0.437. Besides, the composite z-score in [7] is 0.626; in test [9], -0.72; in [10] it was -0.12. The z-score in [8] was 1.2 (inactive).

Turning to `CO[C@H]1O[C@H](CO)[C@@H](OC(=O)CCc2ccccc2)[C@H](OC(=O)c2cc3ccccc3[nH]2)[C@H]1OC(=O)c1cc2ccccc2[nH]1`, the composite z-score in test [1] is -0.262; in test [2] it was 0.489; in test [3] it was -0.0321; in test [4] it was 0.72; in test [5], 1.15; in test [6], 1.21. Further, the composite z-score in test [7] was found to be 1.02; in test [9] it was 0.29; in test [10], 0.0596. In [8], the z-score is -0.3 (inactive).

As for `O=C1O[C@H](c2ccccc2)[C@H](c2ccccc2)N2[C@H]1[C@@H](C(=O)N1CCCCCCC1)[C@]1(C(=O)Nc3ccc(C#CC4(O)CCCCCC4)cc31)[C@H]2c1ccccc1OCCO`, the composite z-score in test [1] was found to be 4; in [2], 2.61; in [3], 0.935; in test [4], 1.46; in [5] it was 1.83; in test [6], 2.5. For the same molecule, the composite z-score in test [7] is 1.33; in test [9], 3.82; in test [10], 1.9. The z-score in test [8] is -1.5 (inactive).

In the case of `COC(=O)[C@@]1(Cc2ccc(F)cc2)[C@H]2c3cc(C(=O)N(C)C)n(Cc4c(CO)[nH]cc(C)c4=O)c3C[C@H]2CN1C(=O)c1ccccc1`, the composite z-score was 0.535 in test [1]; -0.199 in test [2]; 0.142 in test [3]; 1.16 in [4]; 1.42 in test [5]; 2.1 in test [6]. Moreover, the composite z-score in [7] is 1.15; in test [9], 0.255; in [10], -0.0237. Also, in [8], the z-score was 1.09 (inactive).

Take `COCCOC(=O)N1C(=O)[C@@]2(c3ccccc31)[C@H](c1ccccc1OCCO)N1[C@H](c3ccccc3)[C@H](c3ccccc3)OC(=O)[C@H]1[C@@H]2C(N)=O`: the composite z-score was -0.299 in test [1]; 0.692 in [2]; -0.0015 in test [3]; 0.725 in test [4]; 1.23 in [5]; 0.133 in [6]. Besides, the composite z-score in test [7] is 1.3; in [9], 0.971; in test [10], -0.0645. Moreover, in test [8], the z-score is -2.08 (inactive).

As to `COCCOC(=O)N1C(=O)[C@@]2(c3cc(C#CCNC(N)=O)ccc31)[C@H](c1ccc(O)cc1)N1[C@H](c3ccccc3)[C@H](c3ccccc3)OC(=O)[C@H]1[C@@H]2C(=O)N1CCN(c2ncccn2)CC1`, the composite z-score is -0.487 in test [1]; 0.594 in test [2]; 0.0762 in test [3]; 0.661 in test [4]; 0.629 in test [5]; 1.19 in test [6]. The composite z-score is 1.1 in test [7], 0.34 in test [9] and -0.218 in [10]. The z-score in [8] is -0.523 (inactive).

As to `O=C(NCCN1CCOCC1)[C@@H]1c2ccccc2C(=O)N(Cc2ccccc2)[C@H]1c1ccc(CO)cc1`, the composite z-score is 0.39 in test [1]; -0.334 in test [2]; -0.175 in [3]; -0.961 in test [4]; -0.913 in [5]; 1.77 in test [6]. For the same molecule, the results for the composite z-score in test [7], in [9] and in test [10] were 1.1, -0.0557 and -0.312, respectively. Also, in [8], the z-score is -0.508 (inactive).

With `C=C[C@@H](OC)[C@H](OC(=O)Nc1ccc(SC)cc1)c1ccc(OCCO)cc1`, the composite z-score worked out at 0.0275 in test [1]; 0.363 in test [2]; 0.0166 in test [3]; 0.485 in [4]; 0.794 in test [5]; 1.43 in test [6]. The composite z-score in test [7] was determined as 1.33; in test [9], 0.574; in [10] it was 0.675. The z-score in test [8] was 6.53 (inactive).

For `CC(C)C[C@@H]1NC(=O)CNC(=O)[C@@]23C(=O)N[C@@H](Cc4ccccc4)C2[C@H](C)[C@@]2(C)O[C@H]2C3/C=C/C/C=C\CNC1=O` (stereo not given in full), the composite z-score in test [1] was -0.454; in [2], 0.109; in test [3] it was -0.087; in [4], 0.68; in test [5], 0.429; in test [6] it was 0.345. Further, the composite z-score in [7] is 0.919; in [9] it was 0.0427; in [10] it was -0.171. For the same molecule, in test [8], the z-score was 1.4 (inactive).

In the case of `O=C1NC(=O)C2C1C=CC(C(O)c1ccccn1)N2Nc1ccc(Cl)cc1Cl` (stereo not given), the composite z-score in test [1] was -0.0358; in test [2] it was -0.0795; in [3], -0.0132; in test [4], 0.895; in [5] it was 1.16; in [6], 1.36. The composite z-score in [7] stood at 0.626; in [9], 0.737; in test [10], 0.154. Besides, the z-score in test [8] is 0.362 (inactive).
